Test results as given in ChEMBL document CHEMBL4513216, “Probing the Open Global Health Chemical Diversity Library for Multistage-Active Starting Points for Next-Generation Antimalarials” (ACS Infect Dis, 2020).
About 8,600 (12%) of roughly 69,000 compounds showed an effect of 50% or more. This excerpt belongs to a sample that is enriched for strong results.

tested on: Plasmodium berghei; test: Screen against P. berghei liver stage (PbLuc), transformed with Luciferase, at 10uM; format: functional, HepG2; conditions: tested at 10 uM

SMILES	INHIBITION [%]
OCCC1CN(c2ncnc3[nH]cnc23)CCN1Cc1ccccc1F (centres undefined)	10.3
Cc1nnc(CN(C)C2CCN(CCc3cccs3)C2)n1C (centres undefined)	21.8
O=C(CCc1ccco1)N1CCc2[nH]nc(COc3ccccc3)c2C1	32.7
Cc1nc2cc(O)nn2c(C)c1CCC(=O)NCCc1nccn1C	30.6
CCC(CC)C(=O)N1CCC2(C1)CN(c1ccccc1)C(=O)CN2C (centres undefined)	28.4
CC(C)c1n[nH]c(C2CN(C(=O)COc3ccc(F)cc3)CCO2)n1 (centres undefined)	8.41
CCC(C)(CC(=O)O)NC(=O)Cc1ccccc1F (centres undefined)	64.2
O=S(=O)(NCc1ccccc1)Nc1cccc(Cn2cncn2)c1	47.2
CC1(C2CCN(CCCC(=O)O)CC2)CN(Cc2ccccc2)C(=O)O1 (centres undefined)	7.52
Cc1cccc(S(=O)(=O)N2CC[C@H]3CO[C@H](CN(C)C)[C@H]3C2)c1	-1.55
Cn1ccc(C(=O)NCC2(O)CCN(c3cnccn3)C2)n1 (centres undefined)	16.95
O=C(Nc1ccncc1)NC1CCN(c2ccccc2OC(F)F)C1 (centres undefined)	79
Cn1nccc1CNC(=O)Cn1nc(C(F)(F)F)cc1C1CC1	1.11
CN(Cc1csc(-c2ccccc2)n1)C(=O)CCn1ccccc1=O	66.9
CSc1nnc(CC2CCN(C(=O)CCc3cccnc3)CC2)n1C	51.7
CN(C)c1ccc(CC2CCCN(c3cnccn3)C2)nn1 (centres undefined)	-14.2
Cn1c(N)nnc1SCc1ccc(Cl)cc1Br	11.6
COCCN1CCC2(CC1)CC(c1cccnc1)CO2 (centres undefined)	16.4
Cc1noc(C)c1CN(C)Cn1nccc1-c1cccnc1	36.2
COC(=O)c1cccc(C(=O)N(C)Cc2ccsc2)c1	13.8
CCC(CO)N(Cc1ccc(C(=O)O)cc1)Cc1ccsc1 (centres undefined)	15
Cc1cc(C(=O)NCCCn2nccc2C2CC2)c(=O)[nH]c1C	53.3
Cc1ccccc1CS(=O)(=O)Cc1nc(C2CC2)no1	9.16
c1cnc2c(c1)cc([C@@H]1CCCO1)n2CCN1CCCCC1	38.8
Cc1cc(NC(=O)CN2CCOC(Cn3nc(C)cc3C)C2)n(C)n1 (centres undefined)	56

SMILES	INHIBITION [%]
COCC(=O)N(C)Cc1cccc(Cl)c1	15
O=C(NC1CC1)c1cc(Cl)ccc1-n1cnnn1	-3.59
c1ccc(O[C@H]2COCCN(Cc3c[nH]c4ccccc34)C2)cc1	-41.9
CCS(=O)(=O)CC(=O)Nc1ccccc1N1CCc2ccccc21	63.3
NC(=O)C(CNC(=O)CCc1ccsc1)Cc1ccc(F)cc1 (centres undefined)	13.1
CN1[C@H](Cn2cncn2)C[C@@H]2CN(Cc3ccsc3)CC[C@@H]21	54.8
Cc1cc(C(=O)NCCN2CCCCC2C)nn1C(C)(C)C (centres undefined)	52.7
CCc1ncc(-c2nccn2-c2cccc(CC(=O)O)c2)cn1	16.3
Cn1cc(C2CCCN2Cc2csc(C(C)(C)C)n2)cn1 (centres undefined)	55.9
Cc1c(NC(C)C(C)C)cccc1C(=O)NCc1nccn1C (centres undefined)	57.4
COc1cc(NC(=O)N2CCCC2c2ccco2)cc(OC)c1 (centres undefined)	45.5
COCC1CN(Cc2ccncc2)Cc2nn(CC3CC3)cc21 (centres undefined)	29.9
Cc1cccc(NC(=O)Nc2c[nH]c(=O)[nH]c2=O)c1C	-13.6
N#Cc1cccc(CN2CC[C@@H]3[C@@H]2CC(=O)N3CCN2CCCC2)c1	21.8
CC1N(c2cnn(C)c2)C(=O)COC12CCN(c1ccccn1)CC2 (centres undefined)	39.5
NC(=O)c1cnn2c1NCC(CNCCOc1ccccc1)C2 (centres undefined)	-18.43
CN1CC(c2ccccc2)CC2(CCN(Cc3ncc[nH]3)CC2)C1 (centres undefined)	49.9
CNC(=O)CC1CCN(C(=O)NCc2cn3c(C)cccc3n2)CC1	45.2
COC(=O)c1cccc(NCC(=O)NC(N)=O)c1	-5.92
CCCN1Cc2ccccc2NC(=O)C12CCNC2 (centres undefined)	38.3
CCn1c(C2CCCN(Cc3ccc(F)cc3Cl)C2)nn(C)c1=O (centres undefined)	-36.4
Cc1ccc(-c2noc(CN3CCCC(Cn4cncn4)C3)n2)cc1 (centres undefined)	48.2
Cc1cn2c(n1)CCC(NC(=O)c1nc(C)ncc1Cl)C2 (centres undefined)	30.3
CN(C)c1ncnc2c1CCN(CC1CCOC1)CC2 (centres undefined)	19.9
O=C(c1sccc1-n1cnnn1)N1CCCCC1	17.4

SMILES	INHIBITION [%]
Cc1ccc(C(=O)N(C)CCNS(C)(=O)=O)cc1Br	23.9
CC(C)CN1C(=O)C2(CCN(Cc3ccc(F)cc3)C2)c2ccccc21 (centres undefined)	38.2
COc1cc(CNCc2ccnc(N3CCOCC3)c2)cc(Cl)c1OC	40.3
CC(C)CNC(=O)c1cc(C2CC2)nc2c1c(C1CCCN1)nn2C (centres undefined)	30
CCN1C[C@@H]2[C@@H](OC)CCN(S(=O)(=O)c3ccccc3F)[C@@H]2C1	21.6
CCc1nc(CN(C)C2CCN(CC(F)(F)F)C2)no1 (centres undefined)	4.71
O=C1NC2(CCN(C(=O)CN3CCOCC3)CC2)Nc2ccc(Cl)cc21	23.75
Cc1ccc(C(=O)NS(=O)(=O)c2ccccc2F)c(=O)[nH]1	33.8
CN(C)C(=O)COCC1CN(S(C)(=O)=O)Cc2ncn(C)c21 (centres undefined)	38.2
Cc1[nH]c2ccccc2c1-c1ccnc(N[C@@H](CO)C(C)C)n1	36.7
NC(C(=O)N1CCSc2ccccc2C1)c1ccccc1 (centres undefined)	-22.1
COc1cccc([C@H]2CN(C(=O)c3ccccc3)[C@@H]3CCCN[C@H]23)c1	55.6
CC(C)NC(=O)N1CCC2(CC1)COc1ccccc1S(=O)(=O)N(C)C2	4.57
CNC(=O)[C@@H]1C[C@@H](N)CN1c1nc(N2CCCC2)nc(C)c1C	45.3
CC(C)C(=O)Nc1cccc(OCC(=O)NCc2ccccc2F)c1	40.6
NC(=O)NC(=O)CN1CCN(c2nccs2)CC1	24
Cc1ccc(C(=O)NC2CCN(Cc3noc(CC(C)C)n3)CC2)s1	71.8
NC(=O)Nc1ccc(C(=O)NCCn2cccc2)cc1	57.1
Cc1ccc(-c2nc(C(=O)N3CCCC(C(N)=O)C3)cs2)c(C)c1 (centres undefined)	-79.45
O=C(CCNC(=O)c1ccoc1)Nc1ccccc1F	21.9
CC(C)N1CCC(CC(=O)NC(C(=O)O)c2cc(F)ccc2F)CC1 (centres undefined)	52.1
CC(O)(CNC(=O)c1c(F)cccc1Cl)c1ccco1 (centres undefined)	55.6
c1ccc(CO[C@H]2CC[C@H]3[C@H]2OCCN3Cc2nccs2)nc1	22.2
Cc1ccsc1CN(C)Cn1nccc1-c1cccnc1	5.79
